Test results taken from PMC4336329 (PLoS ONE, 2015).
The campaign covered roughly 310,000 compounds. About 14,000 (4.5%) showed an effect of 50% or more. The effect is printed as a negative number. Many of the other results were omitted from the sample, so strong results are more common in it than they were.

biological target: human ether-à-go-go-related gene (hERG) potassium channel (human, UniProt Q12809); experiment: primary screen, population patch clamp on CHO cells stably expressing hERG; higher = less effect of the substance
Sequence (Q12809 whole entry, looked up): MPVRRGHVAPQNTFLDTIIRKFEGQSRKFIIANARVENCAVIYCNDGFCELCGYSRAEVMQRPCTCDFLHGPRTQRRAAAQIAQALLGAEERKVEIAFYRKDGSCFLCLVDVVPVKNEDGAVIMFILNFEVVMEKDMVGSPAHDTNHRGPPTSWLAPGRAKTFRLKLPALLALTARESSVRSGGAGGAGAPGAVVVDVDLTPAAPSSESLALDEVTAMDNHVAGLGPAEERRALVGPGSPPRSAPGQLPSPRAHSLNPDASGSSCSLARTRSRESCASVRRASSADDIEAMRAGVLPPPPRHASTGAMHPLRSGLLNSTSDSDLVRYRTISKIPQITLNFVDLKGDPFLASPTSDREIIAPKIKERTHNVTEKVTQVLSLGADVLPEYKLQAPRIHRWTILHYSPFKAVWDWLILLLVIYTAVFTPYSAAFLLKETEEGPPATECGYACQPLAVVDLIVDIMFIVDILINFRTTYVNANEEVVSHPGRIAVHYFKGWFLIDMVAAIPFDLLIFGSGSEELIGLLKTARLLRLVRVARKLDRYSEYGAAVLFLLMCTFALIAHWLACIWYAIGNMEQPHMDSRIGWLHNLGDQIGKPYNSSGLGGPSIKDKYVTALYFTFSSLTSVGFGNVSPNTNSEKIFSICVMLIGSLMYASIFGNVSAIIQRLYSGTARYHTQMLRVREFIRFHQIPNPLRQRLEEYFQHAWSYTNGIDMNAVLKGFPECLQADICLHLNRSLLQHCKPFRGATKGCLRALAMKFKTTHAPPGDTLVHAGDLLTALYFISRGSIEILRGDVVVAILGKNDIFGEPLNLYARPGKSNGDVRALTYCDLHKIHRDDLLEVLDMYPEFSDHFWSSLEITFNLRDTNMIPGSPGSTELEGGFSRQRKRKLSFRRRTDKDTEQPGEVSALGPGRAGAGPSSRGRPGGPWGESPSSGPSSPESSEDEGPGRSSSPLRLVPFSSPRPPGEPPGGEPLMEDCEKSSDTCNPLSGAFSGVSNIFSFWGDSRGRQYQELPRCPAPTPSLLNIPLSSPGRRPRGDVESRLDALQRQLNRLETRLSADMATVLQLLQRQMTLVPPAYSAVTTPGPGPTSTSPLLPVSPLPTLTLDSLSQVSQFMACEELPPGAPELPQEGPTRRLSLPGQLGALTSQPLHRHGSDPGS
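Note: peak tail current of the secondary pulse compared with the same well before compound.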

| Structure (SMILES) | hERG current change (%, negative = inhibition) at 10uM [%] |
| --- | --- |
| O=C(COc1ccc2ccccc2c1)N1CCN(C(=O)c2cccs2)CC1 | -50 |
| Cc1ccc(C(=O)N2CCN(c3ccccc3)CC2)cc1NC(=O)c1ccco1 | -45.7 |
| CCCCOc1ccc(C(=O)NCC(=O)N2CCN(Cc3ccc4c(c3)OCO4)CC2)cc1 | -42.4 |
| COc1cc(CNC(C)(C)C)cc(Br)c1OCc1cccs1.Cl | -28.7 |
| Cc1cc(C)c(N(C(=O)c2csnn2)C(C(=O)NC(C)(C)C)c2ccncc2)c(C)c1 (stereo not drawn) | 9.01 |
| CN1CCN(C(=O)c2ccc(CS(=O)Cc3ccc(Cl)cc3)o2)CC1 (stereo not drawn) | 13.1 |
| COc1cccc(/C=C2\SC(=S)N(CC(=O)N(C)C3CCS(=O)(=O)C3)C2=O)c1 (stereo not drawn) | 1.18 |
| CCCCn1c(N)c(N(CCC(C)C)C(=O)c2cccc(-n3cnnn3)c2)c(=O)[nH]c1=O | -7.92 |
| CC(C)Cc1nc2oc3c(=O)[nH]cnc3c2c2c1CCCC2 | -6.24 |
| COc1ccc(CCNC(=O)C2Cc3ccccc3C(=O)O2)cc1 (stereo not drawn) | -1.35 |
| Cc1c(/C=C/C(=O)c2cccs2)cnn1C | -0.723 |
| Cl.O=C(NCCN1CCCC1)c1cccc(Cl)c1 | -51.6 |
| CCN(CC(=O)NCc1cccs1)C(=O)/C=C/c1ccc(OC)c(OC)c1 | -23.5 |
| CCOC(=O)c1c(C)[nH]c(C(=O)COC(=O)/C=C/c2ccc(O)c(OC)c2)c1C | 2.87 |
| CCOc1ccc(C(=O)N/N=C(\c2ccccc2)c2ccccn2)cc1 | -27 |
| COc1ccc(NC(=O)CN(C)C(=O)c2cccc(S(=O)(=O)N3CCN(c4ccccc4)CC3)c2)cc1 | -3.62 |
| CCOC(=O)c1cc2c(=O)n3ccccc3nc2n(C)c1=NC(=O)c1c(-c2c(F)cccc2Cl)noc1C | 14 |
| Cc1ccc(S(=O)(=O)N2CCCCC2CCNC(=O)C(=O)NCC2CCCO2)cc1 (stereo not drawn) | -23.6 |
| NS(=O)(=O)c1ccc(NC(=O)c2cc(-c3cc(Cl)ccc3O)n[nH]2)cc1 | 15.7 |
| COc1cc2c(cc1OC)C(CC(=O)O)N(C(=O)CC1CCCC1)CC2 (stereo not drawn) | 20.6 |
| Cn1c(CN2CCCCC2)nc2cc(NC(=O)c3ccc(F)cc3)ccc21 | -54.2 |
| COc1cccc(C(=O)NCC2(c3ccccc3)CCCC2)c1OC | 3.79 |
| CCOc1ccc(NC(=O)c2ccc3c(=O)n4c(nc3c2)CCCCC4)cc1 | 19.5 |

| Structure (SMILES) | hERG current change (%, negative = inhibition) at 10uM [%] |
| --- | --- |
| Cl.O=C(OCCN1CCOCC1)c1cccs1 | 6.58 |
| O=C(Nc1cc(Cl)ccc1Oc1ccccc1)c1ccc(F)cc1 | -14.1 |
| O=C1CCCC2=C1C(c1cccnc1)Nc1ccccc1N2 (stereo not drawn) | 5.41 |
| CN(C)S(=O)(=O)c1ccc(NC(=O)Cn2ccsc2=N)cc1 | 13.7 |
| Cc1nnc(SCC(=O)Nc2cccc(N)c2)n1-c1ccccc1 | -10.1 |
| O=C(C1CCN(C2CCN(C/C(Cl)=C/c3ccccc3)CC2)CC1)N1CCOCC1 | -64.1 |
| Cc1ccc(S(=O)(=O)NC2=C(N3CCN(Cc4ccccc4)CC3)C(=O)c3ccccc3C2=O)cc1 | -16.5 |
| Clc1cccc(N2CCN(Cc3nc(-c4ccccc4)no3)CC2)c1 | -12 |
| CC(C)c1csc(CN2CCN(Cc3ccc(F)cc3)C(CCO)C2)n1 (stereo not drawn) | -35.3 |
| O=C1N=C(N2CCc3ccccc3C2)S/C1=C\c1ccc(O)cc1 | -20.8 |
| CC(=O)Nc1ccccc1-c1nn[nH]n1 | 0.73 |
| CC(Sc1nnnn1-c1ccc(O)cc1)C(=O)NC1CCCCC1C (stereo not drawn) | -9.23 |
| CCn1c(CS(=O)Cc2ccc(Cl)cc2Cl)nnc1SCc1c(Cl)cccc1Cl (stereo not drawn) | -6.78 |
| CCCCn1c(=NC(=O)c2ccco2)c(C(=O)OCC)cc2c(=O)n3ccccc3nc21 | -71.7 |
| CCOc1cc2[nH]c(=O)n(CCCN3CCCC3=O)c(=O)c2cc1OCC | -6.1 |
| CCOc1ccccc1NC(=O)Cn1c(=O)c2ccccc2n(CC)c1=O | -11.7 |
| CS(=O)(=O)O.NC(=Nc1ccccc1)NC(=O)c1nc(Cl)c(N)nc1N | -50 |
| CCN1CCN(CCOCCOc2ccccc2-c2ccccc2)CC1.O=C(O)C(=O)O | -35.6 |
| CCOC(=O)C1(Cc2cccc(OC)c2)CCCN(Cc2cc(OC)c(O)c(OC)c2)C1 (stereo not drawn) | -33.7 |
| CCN(CC)CCN1C(=O)c2ccccc2NC1c1ccc(C)cc1 (stereo not drawn) | -66.1 |
| COc1ccccc1N1CCN(c2cc(N3CCCC3)nc(C)n2)CC1 | -65.3 |
| CC1(C)CC(=O)N(c2cccc(Cl)c2)C(=O)C1 | 10.4 |
